Reference: PubChem BioAssay
Values joined by “and” are separate entries in the source; they are usually repeats but may differ in a detail not shown here. Equal values may be shown once. Records with an inconclusive call do not appear. For part of these data: Potency and affinity values are given separately. Active and inactive are the calls of the source. Unless noted, no rule for the calls is given here.

Legend:
[1] = P. berghei load reduction in hepatocytes – cell-based, HepG2, luciferase luminescence, HepG2 viability, primary screen (AID 624349; in the data active = parasite load remaining mostly below about 12%, no sharp cut-off; inactive = mostly above about 10%;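 also: 100% = mean of DMSO negative control wells on the same plate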); conditions: P. berghei liver stage in HepG2, luciferase luminescence, concentration not given here; parasite load remaining: stronger effect = lower value; viability: measured here: HepG2 viability without parasites
[2] = viability loss with induced miR-34 in A549 – imaging, A549 dox-inducible miR-34, nuclei and caspase counts, primary screen (AID 1347080;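 active = compounds whose cell count with miR-34 switched on is under 0.7 times the count with it off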); conditions: A549 miR-34 inducible, Hoechst nuclei count, 48 h
[3] = MELAS cybrid and Rieske KO viability enhancers – cell-based, MELAS cybrids, Rieske KO mouse fibroblasts, CellTiter-Glo, primary screen (AID 1508586;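 active = mean z-score across replicates of 1.96 or higher in either the MELAS or the Rieske mutant cell line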;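 also: z relative to plate mean and SD of compound and empty wells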); conditions: low glucose
[4] = liver-stage malaria parasite load reduction – cell-based, known kinase inhibitor set, luminescence, hepatoma host viability (AID 624392); conditions: Plasmodium liver stage in hepatoma cells, luciferase luminescence, concentration not given here; liver cell % of control: measured here: host liver cell viability; parasite % of control: stronger effect = lower value;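 also: infected cells incubated roughly two days before readout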
[5] = compounds altering viability of human ES cells (AID 493140); conditions: human embryonic stem cell survival screen; stronger effect = higher value;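 also: cells exposed to compounds for four days before counting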
[6] = molecular target: NAD(+) hydrolase SARM1 (Homo sapiens) (UniProt Q6SZW1); assay: blocking NAD cleavage by SARM1 SAM-TIR – cell lysate, NAD-Glo luminescence (AID 1508614;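 active = compound whose remaining NAD level is above about 45 nM, limit read from the data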;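 also: higher remaining NAD means stronger inhibition of SARM1 NADase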); conditions: SAM-TIR HEK293T lysate NADase, at 1 µM, stronger effect = higher value
[7] = molecular target: Mitogen-activated protein kinase 7 (Homo sapiens) (UniProt Q13164); assay: Gal4-ERK5 driven luciferase induction – cell-based, HTS, primary screen (AID 1508626;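 active = luciferase signal above three times the same-plate solvent-only control wells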;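 also: luciferase driven by Gal4-ERK5 fusion binding five Gal4 sites before minimal TATA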); conditions: HeLa Gal4-ERK5 transactivation, 18 h, at 5 µM, stronger effect = higher value
[8] = blockers of polyQ-driven CASP3 activation – cell-based (AID 1583); conditions: polyglutamine-induced caspase-3 activation, cell assay; stronger effect = higher value;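 tested at 10 µM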
[9] = yeast 75Q aggregation reduction – 75Q-TubU reporter (AID 1593); conditions: Yeast 75Q polyglutamine aggregation reporter
[10] = restoration of touch response, mutant HTT neurons – whole organism, C. elegans mechanosensory neurons, N-terminal huntingtin (AID 1599); conditions: C. elegans polyQ-huntingtin mechanosensory neurons, stronger effect = higher value
[11] = blockers of cytochrome c efflux from mitochondria – biochemical, purified mitochondria (AID 1603); conditions: stronger effect = lower value;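 also: mouse liver mitochondria challenged with calcium chloride; signal normalized to the plate average as 100%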
[12] = polyglutamine aggregate formation blockers (AID 1604); conditions: polyglutamine-induced protein aggregation inhibition assay; stronger effect = higher value; tested at 2.5 µM
[13] = rescue of PC12 cells from polyQ htt toxicity – LDH release (AID 1610); conditions: PC12 mutant huntingtin toxicity, final LDH at 4 uM, stronger effect = lower value
[14] = glutamate transport activators, MN-1 cells, MN-1 cell line (AID 1612); conditions: MN-1 motor neuron cells, stronger effect = higher value;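 also: tested at 1 µM final; 0% = mean of DMSO vehicle wells on each plate; positive means more glutamate uptake than control and negative means less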
[15] = 75Q-TubH aggregate inhibition, S. cerevisiae, yeast (AID 1616); conditions: S. cerevisiae 75Q-TubH polyglutamine aggregation suppression; stronger effect = higher value
[16] = compounds altering circadian rhythm period length – cell-based, LOPAC library, luminescence reporter (AID 2774); conditions: circadian reporter cells, at 7 µM, actives lie on both sides;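 also: values are relative to mean of DMSO wells on each plate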
[17] = tested on: Hepatitis C virus NS3 helicase; assay: blockers of NS3h binding to ssDNA – biochemical, fluorescence polarization, LOPAC1280 library, primary screen (AID 687035; in the data active = inhibition above about 37%); conditions: Purified HCV NS3 helicase, Cy5-dT15 ssDNA binding fluorescence polarization; stronger effect = higher value; concentration not given here
[18] = compounds altering Cy5-DNA-NS3h complex signal – biochemical, LOPAC1280, artefact control for HCV NS3 helicase inhibitor project (AID 687037); conditions: Cy5-DNA-NS3h complex fluorescence interference counterscreen
[19] = galactose survival enhancers in mitochondrial complex I cybrids – cell-based, galactose medium, ATP luminescence, primary screen (AID 1645843;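 active = z-score of at least 1.8 in each of two replicates, scored against plate mean and spread of sample wells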;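 also: positive z means more ATP and so rescue of galactose-driven cybrid death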); conditions: complex I mutant cybrid cells, 72 h, stronger effect = higher value
[20] = GFP-Q80 aggregate reduction, neuronal-like cells, cell-based, NGF-treated PC12, GFPQ80 (AID 1614); conditions: PC12 NGF-treated GFP-polyQ80 inclusion reduction;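 also: lower means fewer inclusions and 0 means no inclusions at all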
[21] = stronger effect = lower value, cell number ratio, induced over uninduced
[22] = measured here: relative caspase fold change +Dox/-Dox
[23] = measured here: total cells with miR-34 induction, stronger effect = lower value
[24] = measured here: total cells without miR-34 induction
[25] = MELAS cybrid survival, CellTiter-Glo 48 h, stronger effect = higher value
[26] = Rieske KO mouse fibroblast survival, CellTiter-Glo 72 h

Chain of Mitogen-activated protein kinase 7 (Homo sapiens) (Q13164 whole entry, looked up, the tested form may be a part): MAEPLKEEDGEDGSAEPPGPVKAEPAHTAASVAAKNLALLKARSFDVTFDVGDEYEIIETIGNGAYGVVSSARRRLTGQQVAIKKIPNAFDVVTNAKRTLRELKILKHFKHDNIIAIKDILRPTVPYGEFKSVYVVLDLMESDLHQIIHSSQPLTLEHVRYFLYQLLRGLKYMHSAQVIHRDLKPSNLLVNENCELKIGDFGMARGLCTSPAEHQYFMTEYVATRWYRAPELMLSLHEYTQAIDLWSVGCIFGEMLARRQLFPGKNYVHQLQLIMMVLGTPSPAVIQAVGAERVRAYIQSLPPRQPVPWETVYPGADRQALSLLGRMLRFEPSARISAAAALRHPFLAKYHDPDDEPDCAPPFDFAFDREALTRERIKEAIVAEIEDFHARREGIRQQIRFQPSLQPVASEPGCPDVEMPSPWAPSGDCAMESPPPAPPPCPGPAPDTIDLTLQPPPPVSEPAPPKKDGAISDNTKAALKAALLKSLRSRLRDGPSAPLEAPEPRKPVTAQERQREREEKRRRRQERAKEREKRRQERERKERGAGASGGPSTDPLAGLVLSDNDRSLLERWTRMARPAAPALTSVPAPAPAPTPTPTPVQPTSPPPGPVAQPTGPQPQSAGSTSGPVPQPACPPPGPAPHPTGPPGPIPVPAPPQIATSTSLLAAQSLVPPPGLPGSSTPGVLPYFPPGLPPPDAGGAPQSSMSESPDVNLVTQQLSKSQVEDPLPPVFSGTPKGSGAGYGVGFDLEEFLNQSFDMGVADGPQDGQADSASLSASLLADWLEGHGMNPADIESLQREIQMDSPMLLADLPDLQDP
Chain of NAD(+) hydrolase SARM1 (Homo sapiens) (Q6SZW1 whole entry, looked up, the tested form may be a part): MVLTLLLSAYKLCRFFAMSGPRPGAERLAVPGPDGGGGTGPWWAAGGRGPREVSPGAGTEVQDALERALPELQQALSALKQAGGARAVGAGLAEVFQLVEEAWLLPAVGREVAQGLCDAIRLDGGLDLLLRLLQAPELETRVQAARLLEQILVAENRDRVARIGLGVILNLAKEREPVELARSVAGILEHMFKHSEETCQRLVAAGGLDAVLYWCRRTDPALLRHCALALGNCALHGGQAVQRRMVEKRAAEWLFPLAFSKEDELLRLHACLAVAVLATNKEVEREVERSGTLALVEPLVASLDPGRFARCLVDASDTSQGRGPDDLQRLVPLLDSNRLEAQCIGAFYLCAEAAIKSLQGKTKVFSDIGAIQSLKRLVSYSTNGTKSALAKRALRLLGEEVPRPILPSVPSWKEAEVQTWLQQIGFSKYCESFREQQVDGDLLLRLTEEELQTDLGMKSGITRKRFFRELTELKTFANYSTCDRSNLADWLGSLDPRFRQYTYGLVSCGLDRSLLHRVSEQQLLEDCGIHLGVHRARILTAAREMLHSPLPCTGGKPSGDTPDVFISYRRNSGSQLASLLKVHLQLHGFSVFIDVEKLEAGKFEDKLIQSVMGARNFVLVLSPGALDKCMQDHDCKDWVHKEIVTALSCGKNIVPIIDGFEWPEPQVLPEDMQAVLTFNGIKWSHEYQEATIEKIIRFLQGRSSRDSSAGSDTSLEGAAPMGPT

## CC(=O)N[C@@H](CC(=O)N[C@H](CCC(=O)O)C(=O)O)C(=O)O
[1]
  parasite load remaining: 91.6% (inactive)
  viability: 69.1%
[2]; [21]
  fold change: 0.929 (inactive)
[2]; [22]
  fold change: 1.02
[2]; [23]
  cell count: 9500
[2]; [24]
  cell count: 10200
[3]; [25]
  z-score: 0.603 (inactive)
[3]; [26]
  z-score: 0.146

## CC(=O)Nc1c(I)c(C(=O)N[C@H]2C(O)O[C@H](CO)[C@@H](O)[C@@H]2O)c(I)c(N(C)C(C)=O)c1I (stereo partly specified)
[1]
  parasite load remaining: 113% (inactive)
  viability: 109%
[2]; [21]
  fold change: 0.901 (inactive)
[2]; [22]
  fold change: 1.22
[2]; [23]
  cell count: 9390
[2]; [24]
  cell count: 10400
[3]; [25]
  z-score: 0.559 (inactive)
[3]; [26]
  z-score: 0.37

## Cc1[nH]c(C=C2C(=O)Nc3ccccc32)c(C)c1CCC(=O)O
[4]
  liver cell % of control: 515% and 322% and 191%
  parasite % of control: 51% (inactive) and 49.5% (inactive) and 54.8% (inactive)
[2]; [21]
  fold change: 0.955 (inactive)
[2]; [22]
  fold change: 0.799
[2]; [23]
  cell count: 7040
[2]; [24]
  cell count: 7360
[3]; [25]
  z-score: -0.288 (inactive)
[3]; [26]
  z-score: 0.507

## Cn1nnnc1SCC1=C(C(=O)O)N2C(=O)[C@@H](NC(=O)[C@H](O)c3ccccc3)[C@H]2SC1
[5]
  survival: 7.33 (inactive)
[1]
  parasite load remaining: 73.2% (inactive)
  viability: 97.6%
[2]; [21]
  fold change: 0.871 (inactive)
[2]; [22]
  fold change: 1.18
[2]; [23]
  cell count: 9300
[2]; [24]
  cell count: 10700
[6]
  remaining NAD: 10 nM (inactive)
[7]
  luciferase signal: 36 AU (inactive)

## O=C(c1cccnc1)N1CCOCC1
[2]; [21]
  fold change: 0.924 (inactive)
[2]; [22]
  fold change: 0.837
[2]; [23]
  cell count: 7970
[2]; [24]
  cell count: 8630
[6]
  remaining NAD: 10 nM (inactive)

## CC(C)CCN1c2nc(Nc3cc(F)c(O)c(F)c3)ncc2N(C)C(=O)C1C (stereo unspecified)
[4]
  liver cell % of control: 87.7% and 90.4% and 106%
  parasite % of control: 35.4% (inactive) and 66.2% (inactive) and 39.4% (inactive)
[2]; [21]
  fold change: 1.05 (inactive)
[2]; [22]
  fold change: 0.299
[2]; [23]
  cell count: 2560
[2]; [24]
  cell count: 2450
[3]; [25]
  z-score: 0.0608 (inactive)
[3]; [26]
  z-score: -0.296

## Cc1cc(Nc2nc(NC(C)c3ccc(F)cc3)c(C#N)cc2F)n[nH]1 (stereo unspecified)
[4]
  liver cell % of control: 55.1% and 77.3% and 95.6%
  parasite % of control: 1.2% (inactive) and 12.7% (inactive) and 40% (inactive)
[2]; [21]
  fold change: 1.16 (inactive)
[2]; [22]
  fold change: 0.511
[2]; [23]
  cell count: 1300
[2]; [24]
  cell count: 1120
[3]; [25]
  z-score: 2.18 (active)
[3]; [26]
  z-score: -3.18

## Cc1c(Cl)cccc1Nc1ncccc1C(=O)O
[1]
  parasite load remaining: 71.2% (inactive)
  viability: 70.4%
[2]; [21]
  fold change: 0.943 (inactive)
[2]; [22]
  fold change: 0.763
[2]; [23]
  cell count: 9020
[2]; [24]
  cell count: 9560
[3]; [25]
  z-score: 0.72 (inactive)
[3]; [26]
  z-score: 0.0323

## CCCCCCCCCCCCCCCCCC(=O)OC(CC(=O)O)C[N+](C)(C)C (stereo unspecified)
[8]
  inhibition: -2.46%
[9]
  score: 0.53
[10]
  rescue above control: 6.57
[11]
  cytochrome c release ratio: 4.04
[12]
  inhibition of aggregation: 52.4%
[13]
  normalised LDH release: 0.986
[14]
  glutamate uptake change: -11.2%
[15]
  aggregation suppression score: -0.125
[16]
  period change: -0.05 h (inactive)
[17]
  inhibition: -2% (inactive)
[18]
  fluorescence ratio (interference): 1 (inactive)
[2]; [21]
  fold change: 0.979 (inactive)
[2]; [22]
  fold change: 0.6
[2]; [23]
  cell count: 4490
[2]; [24]
  cell count: 4590
[19]
  z-score: -1.38 (inactive)

## CC1(C)S[C@@H]2[C@H](NC(=O)[C@@H](N)c3ccc(O)cc3)C(=O)N2[C@H]1C(=O)O
[8]
  inhibition: 1.98%
[9]
  score: 1.39
[10]
  rescue above control: 1.27
[11]
  cytochrome c release ratio: 1.03
[12]
  inhibition of aggregation: 54.5%
[14]
  glutamate uptake change: 1.23%
[20]
  inclusion score: 2
[15]
  aggregation suppression score: 1.15
[1]
  parasite load remaining: 98.1% (inactive) and 66.2% (inactive)
  viability: 75% and 90.3%
[2]; [21]
  fold change: 0.918 (inactive)
[2]; [22]
  fold change: 1.48
[2]; [23]
  cell count: 11000
[2]; [24]
  cell count: 12000

## COc1ccc(-c2cc(=O)c3c(O)cc(O)cc3o2)cc1
[8]
  inhibition: -17.1%
[9]
  score: 1.2
[10]
  rescue above control: 10.4
[11]
  cytochrome c release ratio: 0.89
[12]
  inhibition of aggregation: 41.2%
[14]
  glutamate uptake change: -9.64%
[20]
  inclusion score: 2
[15]
  aggregation suppression score: 0.73
[5]
  survival: 3.33 (inactive)
[1]
  parasite load remaining: 73.8% (inactive) and 91.5% (inactive)
  viability: 92.5% and 92.4%
[2]; [21]
  fold change: 0.79 (inactive)
[2]; [22]
  fold change: 1.12
[2]; [23]
  cell count: 7540
[2]; [24]
  cell count: 9550
[7]
  luciferase signal: 40 AU (inactive)

## COC(C(=O)N1Cc2[nH]nc(NC(=O)c3ccc(N4CCN(C)CC4)cc3)c2C1)c1ccccc1 (stereo unspecified)
[4]
  liver cell % of control: 82.1% and 96.2% and 98.6%
  parasite % of control: 40.2% (inactive) and 56.3% (inactive) and 75.4% (inactive)
[2]; [21]
  fold change: 1.01 (inactive)
[2]; [22]
  fold change: 0.994
[2]; [23]
  cell count: 1850
[2]; [24]
  cell count: 1820
[3]; [25]
  z-score: 1.1 (inactive)
[3]; [26]
  z-score: -2.53

## CN1C2CC[C@H]1CC(OC(=O)C(O)c1ccccc1)C2 (stereo partly specified)
[9]
  score: 1.13
[10]
  rescue above control: -4.02
[14]
  glutamate uptake change: -10.2%
[20]
  inclusion score: 2
[15]
  aggregation suppression score: 1.37
[2]; [21]
  fold change: 0.844 (inactive)
[2]; [22]
  fold change: 1.44
[2]; [23]
  cell count: 10300
[2]; [24]
  cell count: 12200

## Nc1ncn(C2O[C@H](CO)[C@@H](O)[C@H]2O)c(=O)n1 (stereo partly specified)
[1]
  parasite load remaining: 151% (inactive)
  viability: 108%
[2]; [21]
  fold change: 0.664 (active)
[2]; [22]
  fold change: 1.38
[2]; [23]
  cell count: 2060
[2]; [24]
  cell count: 3100
[3]; [25]
  z-score: -0.101 (inactive)
[3]; [26]
  z-score: 0.0147

## C=C(NC(=O)C(=C)NC(=O)c1csc(C2=N[C@H]3c4csc(n4)[C@H]4NC(=O)c5csc(n5)[C@H]([C@@](C)(O)[C@@H](C)O)NC(=O)[C@H]5CSC(=N5)/C(=C\C)NC(=O)[C@H]([C@@H](C)O)NC(=O)c5csc(n5)[C@]3(CC2)NC(=O)[C@H](C)NC(=O)C(=C)NC(=O)[C@H](C)NC(=O)[C@H](C(C)CC)N[C@@H]2C=Cc3c([C@H](C)O)cc(nc3[C@H]2O)C(=O)O[C@@H]4C)n1)C(N)=O (stereo partly specified)
[1]
  parasite load remaining: 8.38% (inactive)
  viability: 102%
[2]; [21]
  fold change: 0.85 (inactive)
[2]; [22]
  fold change: 1.56
[2]; [23]
  cell count: 7430
[2]; [24]
  cell count: 8740
[3]; [25]
  z-score: 5.43 (active)
[3]; [26]
  z-score: 3.6
